33 compounds from PubChem BioAssay (EPA / NIEHS) can be followed below.

Results filed as inconclusive are left out. Calls of active or inactive are those of the source. Rule for the calls: active = hit-call score of the fitted dose curve at least 0.9, where 1 is the maximum; inconclusive = response in the unintended direction; inactive = score below 0.9.

Read-out in the assay: alkyl and aryl transferase (GSTA2), GSTA2 (gene 2939)
In words: CLD_GSTA2_6hr: CellzDirect (CLD) Gene Expression Assay for alkyl and aryl transferase (GSTA2) at 6 hours (AID 2283666). The protocol: CLD_6hr is a cell-based, multiplexed-readout assay that uses hepatocyte, a human liver primary cell, with measurements taken at 6 hours after chemical dosing in a 96-well plate.CLD_GSTA2_6hr is one of 16 assay component(s) measured or calculated from the CLD_6hr assay. It is designed to make measurements of mRNA induction, a form of inducible reporter, as detected with chemiluminescence signals by Quantitative Nuclease Protection Assay (qNPA) technology.Data from the assay component CLD_GSTA2_6hr was analyzed at the endpoint, CLD_GSTA2_6hr, in the positive analysis fitting direction relative to DMSO as the negative control and baseline of activity. Using a type of inducible reporter, gain-of-signal activity can be used to understand changes in the reporter gene as they relate to the gene GSTA2. Furthermore, this assay endpoint can be referred to as a primary readout. To generalize the intended target to other relatable targets, this assay endpoint is annotated to the transferase intended target family, where subfamily is alkyl and aryl transferase.
Human hepatocyte cultures were treated daily for two consecutive days with fresh dosing solutions containing appropriate concentrations of the 320 ToxCast chemicals (chemical identities were blinded to CellzDirect and other ToxCast collaborators), vehicle control (0.2% DMSO), and positive control inducers as summarized in Table 1. Due to the large number of treatment groups and chemicals examined, the ToxCast chemicals were divided into two groups (spanning two independent cultures of hepatocytes from separate donor preparations (Hu778: ToxCast plates 1 and 2; Hu776: ToxCast plates 3 and 4). Each preparation of human hepatocyte cultures was treated with respective vehicle control, medium only control, set of six positive controls/reference chemicals for the five hepatic receptor pathways, and a subset of eight of the ToxCast chemicals (indoxacarb, pyrithiobac-sodium, norflurazon, cyhalofop-butyl, methomyl, thiram, acetochlor, and propiconazole). These replicate data, coupled with internal replicates designed within the blinded ToxCast chemical library, provided additional data to evaluate interindividual differences between hepatocyte preparations and their potential impact on chemical profiles.Cell morphology and integrity were evaluated using phase-contrast microscopy as an indicator of hepatocyte cell health (Tyson & Green, 1987). Cultures for each treatment group (i.e., media, vehicle [0.2% DMSO], positive control inducers [multiple concentrations], and the ToxCast chemicals [multiple concentrations]) were observed and cell morphology was assessed relative to vehicle control cultures at each harvest time point (0, 6, 24, or 48 h). […] Images were evaluated at the conclusion of the study to assess changes in cell integrity and account for the effects of chemical exposure on uncharacteristic changes in concentration-dependent gene expression profiles. The results from these determinations of apparent cytotoxicity were annotated (yes/no) alongside the corresponding qNPA data for reference.At the conclusion of each treatment period, hepatocyte cultures (96-well) were washed with 1 volume of HBSS, lysed by addition of 25 ul ArrayPlate lysis buffer (HTG, Tucson, AZ), and 70 ul/well of Denaturation Oil, denatured by incubation at 95C for 10 min, and frozen at approximately -70C until analysis by nuclease protection assay (qNPA) (Roberts et al., 2007). For qNPA analysis, cell lysates were thawed at 50C for approximately 30 min, qNPA probes were added, and samples were incubated at 95C for 10 min to begin the detection process by denaturing the target RNA, dissociating the duplexes and secondary structure hybridization. At the conclusion of the hybridization period, S1 nuclease reagent was added to each sample to digest all nonprotected nucleotides at 50C for 60-90 min. […]
For the compound `CO/C=C(/C(=O)OC)c1ccccc1Oc1cc(Oc2ccccc2C#N)ncn1`, the outcome was inactive.
In the case of `CNC(=O)ON=CC(C)(C)SC`, the compound was called inactive.
Take `O=C(O)COc1nc(Cl)c(Cl)cc1Cl`: the compound was classed as inactive.
In the case of `C=CCC1=C(C)C(OC(=O)C2C(C=C(C)C)C2(C)C)CC1=O` (stereo not drawn) it was “inactive”; in that of `N#Cc1nn(-c2c(Cl)cc(C(F)(F)F)cc2Cl)c(N)c1S(=O)C(F)(F)F` (stereo not drawn), “inactive”.
Regarding `COC(=O)C=C(C)OP(=O)(OC)OC`, the call was inactive.
In the case of `CC(C)Oc1cc(-n2nc(C(C)(C)C)oc2=O)c(Cl)cc1Cl` it was “inactive”; in that of `CCOP(=S)(OCC)SCn1c(=O)oc2cc(Cl)ccc21`, “inactive”; in that of `Cc1ccc(-c2c(Cl)nc(C#N)n2S(=O)(=O)N(C)C)cc1`, “inactive”.
As for `Oc1ccccc1-c1ccccc1`, the call was inactive.
Under `CCCCNC(=O)OCC#CI` stands “inactive”.
`O=C(Nc1ccccc1)Nc1ccnc(Cl)c1`: the call was inactive.
Consider `CC(C)(C)c1ccc(CSc2cnn(C(C)(C)C)c(=O)c2Cl)cc1`, for which the outcome was inactive.
Under `CCc1nn(C)c(C(=O)NCc2ccc(C(C)(C)C)cc2)c1Cl` stands “inactive”; under `COP(N)(=O)SC` (stereo not drawn), “inactive”; under `O=C(O)c1nc(Cl)ccc1Cl`, “inactive”.
Under `COc1nc(C)nc(NC(=O)NS(=O)(=O)c2ccccc2CCC(F)(F)F)n1` stands “inactive”.
Regarding `CCCCNC(=O)n1c(NC(=O)OC)nc2ccccc21`, the call was inactive.
Under `CCOC(=O)CC(SP(=S)(OC)OC)C(=O)OCC` (stereo not drawn) stands “inactive”; under `COC(=O)N(OC)c1ccccc1COc1ccn(-c2ccc(Cl)cc2)n1`, “inactive”.
In the case of `Cc1cc(Cl)ccc1OCC(=O)O` it was “inactive”; in that of `COc1nc(NC(C)C)nc(NC(C)C)n1`, “inactive”.
In the case of `CC(Oc1ccc(Cl)cc1Cl)C(=O)O` (stereo not drawn), the outcome was inactive.
For the compound `Cc1c(F)c(F)c(COC(=O)C2C(/C=C(\Cl)C(F)(F)F)C2(C)C)c(F)c1F` (stereo not drawn), the compound was classed as inactive.
In the case of `CCOc1cc(Oc2ccc(C(F)(F)F)cc2Cl)ccc1[N+](=O)[O-]` it was “inactive”; in that of `CCNc1nc(Cl)nc(NC(C)C)n1`, “inactive”; in that of `CN(C)C(=S)SSC(=S)N(C)C`, “inactive”.
Consider `N#Cc1cc(Br)c(O)c(Br)c1`, for which the outcome was inactive.
For `COC(=O)C(C)Oc1ccc(Oc2ccc(Cl)cc2Cl)cc1` (stereo not drawn), the outcome was inactive.
Under `C=CCC1=C(C)[C@@H](OC(=O)[C@@H]2[C@@H](C=C(C)C)C2(C)C)CC1=O` stands “inactive”.
Under `CCON=C(CC)C1=C(O)CC(c2c(C)cc(C)cc2C)CC1=O` (stereo not drawn) stands “inactive”; under `COc1nc(C)nc(NC(=O)NS(=O)(=O)c2ccccc2Cl)n1`, “inactive”.
`C#CCOS(=O)OC1CCCCC1Oc1ccc(C(C)(C)C)cc1` (stereo not drawn): the call was inactive.
